Pf Dd2 inh = inhibitors of Plasmodium falciparum Dd2 growth; P. falciparum Dd2 growth, SYBR Green, 72 h; Potency, µM (highest dose often 28.9 µM), inactives show at the top dose activity, negative = inhibition, most hits filed as inhibitors; 4.3% of 120,000 active; AID 1347417; active = well fitted inhibition curve with a large enough effect;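 also: plate controls were DMSO vehicle for no effect and reference drug for full effect; nearly all actives have a fitted effect of over 65% in size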
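Infected erythrocytes (Dd2, 0.3% parasitemia, 2.5% hematocrit final) are added to compound in RPMI-1640/Albumax II medium, grown 72 h at 37C in low oxygen, then lysed with saponin/Triton-X containing SYBR Green and read by fluorescence.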
* hit, by the source's call; [ ] = dose if it differs, or a comment. Only a selection was taken, and hits are over-represented in it overall. Potency is read from the fitted curve at half-maximal effect.

How did O=C(NCc1ccc2c(c1)OCO2)c1ccc2c(c1)N(Cc1cccc(Cl)c1)C(=O)c1ccccc1S2 do in these assays?
Pf Dd2 inh: 10µM*

How did COc1ccc(-c2[nH]nc3ncc(-c4ccc(C)cc4)nc23)cc1F do in these assays?
Pf Dd2 inh: 13µM*

Results for O=C(C1CCN(c2nc(-c3ccccc3)nc3c2CCC3)CC1)N1CCNCC1 ?
Pf Dd2 inh: 13µM*

What do the screens show for `COc1ccc2nc(C)cc(Nc3ccc(Cl)c(Cl)c3)c2c1`?
Pf Dd2 inh: 1µM*

Results for Cc1ccc(C2NC(=O)N(CC(=O)N3CCN(c4ccccc4)CC3)C3=C2C(=O)OC3)cc1 (stereo not drawn) ?
Pf Dd2 inh: inactive

How did O=C(Nc1ccc(-c2nnc3n2CCCC3)cc1)c1cc(-c2ccccc2)n[nH]1 do in these assays?
Pf Dd2 inh: 14µM*

What do the screens show for `CCN(Cc1ccccc1)C(=O)Cn1c(C)ccc(NS(=O)(=O)c2ccccc2)c1=O`?
Pf Dd2 inh: -2%

What do the screens show for `CCCNC(=O)CC(c1ccc(OC)c(OC)c1)c1c[nH]c2c(CC)cccc12` (stereo not drawn)?
Pf Dd2 inh: -11%

How did CNc1nc2c(s1)C(c1cccc(F)c1)CC(=O)N2 (stereo not drawn) do in these assays?
Pf Dd2 inh: -13%

What do the screens show for `O=C(NC1CC1)C1CCc2nnc(C3CC3)n21` (stereo not drawn)?
Pf Dd2 inh: 6%[44.1 µM]

What do the screens show for `COCCN1C(=O)c2ccccc2C(C(=O)Nc2ccccc2O)C12CCCC2` (stereo not drawn)?
Pf Dd2 inh: inactive

What do the screens show for `COc1ccc(NC(=O)NC[C@H]2COCc3nc4ccccc4n32)cc1`?
Pf Dd2 inh: inactive

How did COc1ccc(CCNC(=O)c2ccc3c(c2)N(Cc2ccc(Cl)cc2)C(=O)c2ccccc2S3)cc1OC do in these assays?
Pf Dd2 inh: 7.9µM*

How did CCOC(=O)C(C)NC(=O)c1c(C)oc2ncn(CC(C)C)c(=O)c12 (stereo not drawn) do in these assays?
Pf Dd2 inh: 12%

Results for CCn1c(COc2ccc(C)nc2)nnc1C1CC(N)C1 (stereo not drawn) ?
Pf Dd2 inh: -26%

Results for COC(=O)[C@@H]1Cc2c([nH]c3ccccc23)[C@H]2C[C@@H](NCCc3cnc[nH]3)C[C@@H](c3ccccc3F)N21 ?
Pf Dd2 inh: inactive

Results for CCOc1cc(=O)n2c(c1C(=O)Nc1cccc(C(F)(F)F)c1)CCCC2 ?
Pf Dd2 inh: 0%

Results for O=C(Nc1ccccc1Oc1cccnc1)C1CCCN1C(=O)CC1CCCC1 (stereo not drawn) ?
Pf Dd2 inh: -9%

What do the screens show for `O=C(NC1CCCCC1)c1ccc(Cn2c(SCc3ccc(F)cc3)nc3cccnc32)cc1`?
Pf Dd2 inh: -2%

What do the screens show for `Cc1nnc2n1CCC(NC(=O)NCCc1ccccc1)CC2` (stereo not drawn)?
Pf Dd2 inh: 21%

Results for Cc1nc2c(c(C)nn2-c2ccccc2)c(C)c1CCC(=O)NCc1ccccc1 ?
Pf Dd2 inh: -27%

What do the screens show for `CN1[C@@H](CCC(=O)N2CCN(c3ccccc3)CC2)CNC(=O)[C@@H]2[C@H]1CCN2Cc1ccc(CO)o1`?
Pf Dd2 inh: inactive

How did CCOCc1nc(C2CCCN2S(=O)(=O)c2cccs2)no1 (stereo not drawn) do in these assays?
Pf Dd2 inh: 0%

Results for COc1cccc(CNCCSc2nnnn2C)c1OCc1ccc(F)cc1 ?
Pf Dd2 inh: -7%

How did Cn1cnc(S(=O)(=O)NC2CCc3nn(CC4CC4)c(=O)n3CC2)c1 (stereo not drawn) do in these assays?
Pf Dd2 inh: 5%

What do the screens show for `Cc1nn2c(c1-c1ccnn1C(C)C)N(C(=O)Cc1ccc(O)cc1)CCC2`?
Pf Dd2 inh: -20%[44.1 µM]

What do the screens show for `O=C1CCN(C(=O)C2CCN(C(=O)C3CC3)CC2)CCCCCCN1`?
Pf Dd2 inh: -6%

What do the screens show for `COc1ccc(C(C)NC(=O)C2CCN(C(=O)c3ncn4c3COC(c3ccccc3)C4)CC2)cc1` (stereo not drawn)?
Pf Dd2 inh: 7.9µM*

How did CCOc1ccccc1CNC(=O)c1cccn1-c1nnc(N2CCCCC2)s1 do in these assays?
Pf Dd2 inh: -13%

How did CCCCc1nc2cc(C(=O)N3CC(Oc4ccccc4OC)C3)ccc2o1 do in these assays?
Pf Dd2 inh: -16%

Results for Cc1ccc(C)c(CN2C(=O)c3ccccc3Sc3ccc(C(=O)NCc4ccc5c(c4)OCO5)cc32)c1 ?
Pf Dd2 inh: 8.9µM*

Results for Cc1cc(C)cc(S(=O)(=O)c2cn(C)c3cc(N4CCCC4)c(F)cc3c2=O)c1 ?
Pf Dd2 inh: inactive

How did CCNC(=O)N(C1CC1)C1CCOC2(CCN(C(=O)Cc3ccccc3F)CC2)C1 (stereo not drawn) do in these assays?
Pf Dd2 inh: 33%

How did Cc1ccc2nc(-c3ccncc3)c(Nc3ccccc3C)n2c1 do in these assays?
Pf Dd2 inh: -22%

Results for Cc1ccn2c(Nc3ccc(C(C)C)cc3)c(-c3cccs3)nc2c1 ?
Pf Dd2 inh: 11µM*

Results for COCc1nc(C2CC(NC(=O)CN3C(=O)CN(C)C3=O)C2)cc(=O)[nH]1 (stereo not drawn) ?
Pf Dd2 inh: -12%

Results for O=C(c1ccccn1)N1CCCC2(CC(c3cccnc3)=NO2)C1 (stereo not drawn) ?
Pf Dd2 inh: 2%

Results for CC(=O)N1CCCn2nc(C)c(-c3ccccc3OCc3ccccc3)c21 ?
Pf Dd2 inh: inactive

Results for O=C(NCc1nnc2ccc(-c3ccc(F)cc3)nn12)c1ccc(F)cc1Cl ?
Pf Dd2 inh: -3%

What do the screens show for `COc1ccc(Cl)cc1-c1ccc2c(c1)C(=O)N1CCN(C(=O)C3CC3)C[C@@H]1C(=O)N2`?
Pf Dd2 inh: 13µM*

Results for COc1ccc2c(CNCCc3ccco3)c(C(=O)O)n(Cc3ccccc3)c2c1 ?
Pf Dd2 inh: -12%

What do the screens show for `Cc1ccc(C2(C(=O)N3CCCC4(CC3)CN(C)C(=O)O4)CC2)cc1` (stereo not drawn)?
Pf Dd2 inh: -8%

Results for Cc1nc(C(C)C)sc1C(=O)N(C)Cc1cc(C2CC2)n[nH]1 ?
Pf Dd2 inh: 1%

What do the screens show for `OCC1(Cc2ccccc2C(F)(F)F)CCNCC1`?
Pf Dd2 inh: -4%

How did NC(=O)CCNC(=O)[C@@H]1C[C@@H](NS(=O)(=O)c2cccs2)CCN1C(=O)COCC(=O)O do in these assays?
Pf Dd2 inh: 6%

Results for CC1(C)[C@H](Cc2cc(CCO)on2)C[C@@H]1NCc1ccco1 ?
Pf Dd2 inh: -27%[44.1 µM]

How did CCn1ncc(N2CCC(NC(=O)Cc3ccc(F)cc3)CC2)cc1=O do in these assays?
Pf Dd2 inh: inactive

What do the screens show for `O=C(Nc1cccc(-c2nnc3n2CCCC3)c1)c1ccccc1Cl`?
Pf Dd2 inh: 5.6µM*

What do the screens show for `COc1cc(NC(=O)N2CCCC(Cn3cnc4cccnc43)C2)cc(OC)c1` (stereo not drawn)?
Pf Dd2 inh: -27%

What do the screens show for `CCc1nc2c(c(-c3ccc(O)cc3)n1)CCN(C(=O)c1ccc(F)cc1)CC2`?
Pf Dd2 inh: inactive

Results for O=C1CCN(S(=O)(=O)c2ccccc2)CCCN(C(=O)c2cc3ccccc3[nH]2)CCN1 ?
Pf Dd2 inh: -26%

How did COc1ccc(CC(=O)N2CC(c3nnc(C(C)C)o3)C3(CCOCC3)C2)cc1Cl (stereo not drawn) do in these assays?
Pf Dd2 inh: -12%

Results for Cc1ccccc1-n1nc(C)c([C@H]2C=C[C@@H](OC(=O)N[C@H](C)c3ccccc3)C2)c1C ?
Pf Dd2 inh: -8%[44.1 µM]

Results for COCC(=O)N1CCc2cc(OC)c(OC)cc2C1COc1ccc2c(C)cc(=O)oc2c1 (stereo not drawn) ?
Pf Dd2 inh: 11%

How did CCOc1ccc(C2c3[nH]c4ccccc4c3CCN2C(=O)Cc2cccc(OCC)c2OCC)cc1 (stereo not drawn) do in these assays?
Pf Dd2 inh: 11µM*

Results for Cc1cccc(-n2cc(CN3CCCC(C)(O)C3)c(-c3cccc(F)c3)n2)c1 (stereo not drawn) ?
Pf Dd2 inh: 8.9µM*
